Results filed as inconclusive are left out. Calls of active or inactive are those of the source. The calls were made as follows: active = hit-call score of the fitted dose curve at least 0.9, where 1 is the maximum; inconclusive = response in the unintended direction; inactive = score below 0.9.

human Serum/Glucocorticoid Regulated Kinase 1 (SGK1), SGK1 (gene 6446), sequence (O00141 whole entry, looked up): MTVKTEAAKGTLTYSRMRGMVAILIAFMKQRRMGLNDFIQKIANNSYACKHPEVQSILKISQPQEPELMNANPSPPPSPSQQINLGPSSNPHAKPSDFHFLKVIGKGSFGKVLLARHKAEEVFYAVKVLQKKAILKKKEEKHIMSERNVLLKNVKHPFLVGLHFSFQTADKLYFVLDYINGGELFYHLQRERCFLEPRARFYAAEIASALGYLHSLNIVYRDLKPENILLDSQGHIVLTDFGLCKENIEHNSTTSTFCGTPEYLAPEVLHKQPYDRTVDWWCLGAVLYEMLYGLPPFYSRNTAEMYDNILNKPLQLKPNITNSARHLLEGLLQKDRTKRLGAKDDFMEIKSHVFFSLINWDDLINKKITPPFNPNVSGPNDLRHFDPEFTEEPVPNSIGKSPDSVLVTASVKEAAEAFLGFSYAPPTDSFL

In this test the target is human Serum/Glucocorticoid Regulated Kinase 1 (SGK1), SGK1 (gene 6446) (UniProt O00141). The test is described as follows: NVS_ENZ_hSGK1: NovaScreen (NVS) Enzymatic Assay for human Serum/Glucocorticoid Regulated Kinase 1 (SGK1). The procedure:
NVS_ENZ_hSGK1 is a biochemical, single-readout assay that uses extracted gene-proteins in a cell-free assay. Measurements were taken 1 hour after chemical dosing in a 96-well plate.NVS_ENZ_hSGK1 is one of one assay component(s) measured or calculated from the NVS_ENZ_hSGK1 assay. It is designed to make measurements of enzyme activity, a form of enzyme reporter, as detected with fluorescence intensity signals by Fluorescence and electrophoretic mobility shift technology.Data from the assay component NVS_ENZ_hSGK1 was analyzed into 1 assay endpoint. This assay endpoint, NVS_ENZ_hSGK1, was analyzed in the positive analysis fitting direction relative to DMSO as the negative control and baseline of activity. Using a type of enzyme reporter, loss-of-signal activity can be used to understand changes in the enzymatic activity as they relate to the gene SGK1. Furthermore, this assay endpoint can be referred to as a primary readout, because this assay has produced […] where this one serves a enzymatic activity function. To generalize the intended target to other relatable targets, this assay endpoint is annotated to the kinase intended target family, where the subfamily is serine/threonine kinase.
Binding assays used specific radioligands (tritiated, iodinated) with non-radioactive competitive displacement ligands in agonist or antagonist protocols (as indicated) and various reference compounds and inhibitors to titrate specific binding to receptors and transporters. Most enzyme assays (CYPs, kinases, phosphatases, proteases, HDACs) used recombinant protein and specific substrates (fluorescence mostly, some colorimetric and radioactive) and inhibitors, followed by a biochemical separation of substrate and product. All assays for the biochemical HTS were initially run in duplicate at a single concentration (10 uM for CYP450 assays and 25 uM for all others). […]
`N#CSCSc1nc2ccccc2s1`: the outcome was inactive.

For `O=C(Nc1ccc([N+](=O)[O-])cc1Cl)c1cc(Cl)ccc1O`, the compound was called inactive.

For `S=C([S-])NCCNC(=S)[S-].[Mn+2]`, the AC50 is 10.6 µM (active).

As a reminder, the AC50 is the midpoint of the concentration-response curve, whichever way the signal moves.

These data come from PubChem BioAssay AID2283220 (EPA ToxCast).
